This is a sample that favours compounds with a hit; in the whole collection about 4.2% have one here.
Integrin act MD – activates integrin-mediated alleviation for muscular dystrophy | actives 0.064% (n = 350,000) | Potency, µM (series often up to 38.3 µM), for inactives: at the top dose activation, actives largely listed as activators | alpha7betagal myoblasts, beta-gal FDG fluorescence, 48 h;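 further: 100% = response of the positive control SU9516; nearly all actives have a fitted effect of over 60% in size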
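alpha7betagal+/- myoblasts (passage 13, 250/well) treated 48 h at 37C with compounds at 1:260 dilution of DMSO stock. Lysed, then beta-galactosidase activity read as FDG fluorescence (ex 480/em 540) after 30 min, with pre-read for autofluorescence.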
A-T KAP1 phos – potential ataxia-telangiectasia treatments restoring KAP-1 phosphorylation; F2112 A-T fibroblasts, KAP-1 phosphorylation AlphaLISA; neocarzinostatin DNA damage 30 min before lysis; Potency, µM (series often up to 57.5 µM), inactives show at the highest dose activation, most hits filed as activators; actives 0.19% (n = 320,000); AID 485349; further: % of control where 0% means no effect; nearly all actives have a fitted effect of over 45% in size
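hTERT-immortalized A-T patient fibroblasts (F2112), 500 cells/well in OPTI-MEM, 1% FBS, got compounds for 60 min, then NCS for 30 min at 37C. Lysates were then assayed for phospho-KAP-1 by AlphaLISA (anti-pKAP1 donor, anti-KAP1 acceptor beads), 6 hr at 25C.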
MCF10A rerep – induces DNA re-replication in MCF 10a normal breast cells | MCF 10A DNA re-replication, Hoechst nuclear intensity, 48 h | Potency, µM (highest dose often 46.1 µM), for inactives: at the top dose activity, positive = re-replication, actives largely listed as activators | actives 2.9% (n = 350,000) | AID 624296; further: % of control where 0% means no effect; nearly all actives have a fitted effect of over 50% in size
SW480 rereplic – inducers of DNA re-replication in SW480 colon cancer cells; SW480 DNA re-replication, Hoechst DNA content imaging, 48 h; AID 624297; actives 1.8% (n = 340,000); Potency, µM (series often up to 46.1 µM), without a hit: at the highest dose re-replication activation, most hits filed as activators; further: % of control where 0% means no effect; nearly all actives have a fitted effect of over 55% in size
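Hoechst fluorescence of nuclei (405 nm excitation, 500-530 nm emission) measured by plate-scanning imager after 48 hr compound exposure at 37 C; re-replication scored as increased number of nuclei with elevated intensity.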
Mito fusion yeast – blocks mitochondrial division or promotes mitochondrial fusion. S. cerevisiae fusion-defective mutant growth rescue, CellTiterGlo 48 h. AID 485298. Potency, µM (top dose mostly 46.1 µM), without a hit: at the top dose growth rescue (activation), hits mostly activators. actives 0.23% (n = 320,000); further: % of control where 0% means no effect; nearly all actives have a fitted effect of over 45% in size
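Luminescent cell viability in 1536-well qHTS format served as the measure of rescued growth in ts fusion-mutant S. cerevisiae cultured on non-fermentable YPEG for 48 hours at 37C.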
* = called active by the depositor; ? = inconclusive; . = no result shown; [ ] = another dose, or the depositor's remark. The call rests on the fitted dose curve; in most records, active means well fitted activation curve with a large enough effect; inconclusive means small, poorly fitted or top-dose-only effect; inactive means no such curve, though single readings can be large or run the other way. Potency means the concentration at half of the fitted maximal effect.

SMILES	Integrin act MD	A-T KAP1 phos	MCF10A rerep	SW480 rereplic	Mito fusion yeast
CC1(C)Cc2c(cnn2-c2cccc(F)c2)C(NC(=O)CCc2cnccn2)C1 (stereo not drawn)	3.2µM*	0%	-1%	-15%	-19%
O=C(/C=C/c1ccccc1)OCCCN=C1NS(=O)(=O)c2ccccc21	-34%	1%	9%	15%	1%
NC(=O)c1sc2nc3c(c(-c4cccs4)c2c1N)CCCCC3	28%	.	13µM*	?	-1%
Cc1ccc(C(=O)CCC(=O)N2CCN(C/C=C/c3ccccc3)CC2)cc1	-9%	.	.	.	.
CN1CCN(c2nc3c(c(=O)[nH]c(=O)n3C)n2Cc2ccc([N+](=O)[O-])cc2)CC1	-30%	3%	-6%	-6%	3%
O=C(N/N=C\c1ccc([N+](=O)[O-])s1)C1COc2ccccc2O1 (stereo not drawn)	-17%	8%	-8%	1%	-23%
COC(=O)/C(=C1/Oc2cc(C)oc(=O)c2S1)C(F)(F)F	-8%	0%	5.8µM*	12µM*	13%
CCN(CC)C(=O)C1=C(C)N(Cc2ccc(OC)cc2)C(=O)C(CC(=O)NCCN2CCOCC2)C1 (stereo not drawn)	2%	.	.	.	.
Cc1ccc(C)c(N2CCN(C(=O)c3csc4ccccc34)CC2)c1	21%	-3%	16µM*	3%	?
CC(=O)OCC1=C[C@@H]2OC(=O)C3=CO[C@@H](O[C@@H]4O[C@H](CO)[C@@H](O)[C@H](O)[C@H]4O)[C@H]1[C@@H]32	5%	3%	-9%	-2%	-12%
CC(=O)c1nc2ccccc2n1CCc1ccccc1	-9%	11%	1.8µM*	-22%	-4%
COc1ccc(N2CC(C(=O)N/N=C/c3ccc([N+](=O)[O-])cc3)CC2=O)cc1 (stereo not drawn)	18%	1%	15%	-8%	4%
NCC1CC2c3ccccc3C1c1ccccc12 (stereo not drawn)	0%	0%	13%	23µM*	-15%
CN(C)CCN1CC(O)=C(c2nc3ccccc3s2)C1=N	17%	2%	18µM*	3%	-3%
CCN(CC)[C@@H](C)CN1c2ccccc2Sc2ccccc21	.	.	11%[20.6 µM]	18%[20.6 µM]	.
Cc1cccc(OCCNC(=O)c2ccc(Cl)c(S(=O)(=O)NCc3cccnc3)c2)c1	-3%	1%	5.8µM*	?	-3%
CCC(C)Sc1cccc(-c2nc3ccc(Cl)cn3c2NCc2ccccc2)c1 (stereo not drawn)	5%	20µM*	?	27%	17%
COc1ccc(CN2C(=O)C(CC(=O)NCCc3ccccn3)CC(C(=O)N(C(C)C)C(C)C)=C2C)cc1 (stereo not drawn)	-12%	.	.	.	.
Nc1ccc(N2CCN(c3ccc(F)cc3)CC2)cc1	-7%	-3%	?	?	-3%
O=C(Cc1ccccc1)N/N=C/c1ccccc1OCc1ccc(Cl)cc1	-19%	6%	17%	?	4%
Cc1ccc(-n2[nH]c3c4c(ccc3c2=O)C(=O)c2ccccc2C4=O)cc1	29%	-1%	2%	13%	-4%
CC1=CC(C)(C)n2c(O)c(N=N)c3c(C)ccc1c32	0%	32µM*	?	6%	1%
Oc1ccc2ccccc2c1CNc1ccc2ccccc2c1	-16%	.	21µM*	?	.
COc1ccc(CN(CC(=O)NC(C)C)C(=O)CCC(=O)Nc2nccs2)cc1	-15%	3%	-2%	-5%	-6%
O=C(N/N=C/c1cccc(C(F)(F)F)c1)c1cc2c(s1)-c1ccccc1CC2	-29%	-3%	?	?	2%
SMILES	Integrin act MD	A-T KAP1 phos	MCF10A rerep	SW480 rereplic	Mito fusion yeast
COc1ccc2[nH]c(=O)cc(C(=O)O)c2c1	23%	0%	-37%	9%	-1%
O=c1oc2ccccc2c(Nc2cc3ccccc3cc2O)c1[N+](=O)[O-]	-28%	-10%	2.1µM*	?	6%
CC(C)(C)CN1CCN(Cc2c[nH]c3ccccc23)CC1CCO (stereo not drawn)	-7%	4%	6.5µM*	0%	-1%
CCO[C@@H]1OC(C(=O)NCc2nc3ccccc3[nH]2)=C[C@H](C(C)(C)C)[C@H]1CCCO	4%	.	4.1µM*	?	.
Cc1ccc(S(=O)(=O)c2cc3c(=O)n4ccccc4nc3n(C)c2=N)cc1C	-11%	4%	4.1µM*	-7%	6%
CC1(C)CC(Cc2ccc(Cl)nc2)N(C(=O)OC(C)(C)C)C1 (stereo not drawn)	-5%	.	.	.	.
Oc1c(CN2CCCCC2)cc(Br)c2cccnc12	?	?	23µM*	?	9%
Cc1cccc(Nc2nc(-c3ccc4c(c3)OCCO4)cs2)c1	10%	8%	14µM*	7.3µM*	0%
Cc1sc(NC(=O)c2ccco2)c(CN2CCC(C)CC2)c1C	2%	8%	?	2%[9.22 µM]	5%
CC1=Nc2cc(C(=O)NCCCN3CCOCC3)ccc2Sc2c(C)ccc(C)c21	-2%	2%	?	16µM*	-5%
COCCCn1c(=N)c(C(=O)NCc2ccc3c(c2)OCO3)cc2c(=O)n3ccccc3nc21	11%	-5%	12%	?	-3%
COc1ccc(/C=C/C(=O)c2ccc3c(c2)OCCO3)cc1[N+](=O)[O-]	1%	13%	3.7µM*	12µM*	-4%
COc1ccc(OCC(=O)Nc2ccccc2N2CCN(C)CC2)cc1	?	-3%	0%	-5%	-10%
CCN(CC)C(=O)CSCC(=O)Nc1ccccc1	17%	-11%	8.2µM*	-4%	-8%
CC1Cc2ccccc2N1S(=O)(=O)c1cnc(Cl)c(Cl)c1 (stereo not drawn)	5%	-2%	15µM*	-5%	-9%
COCCN1C(=O)N(c2ccc(OC)cc2)C(=O)C1CC(=O)Nc1cccc(F)c1 (stereo not drawn)	0%	-9%	0.92µM*	-13%	-1%
Nc1ccc(-c2cnc(N)c(C(=O)c3cccnc3)n2)cn1	-23%	.	13%	-2%	.
COc1ccc(C2CC(=O)c3cnc(NC(=O)c4ccccc4)nc3C2)c(OC)c1 (stereo not drawn)	4%	13%	21µM*	?	13%
Cc1ccc(CNc2ncnc3c2cnn3-c2ccccc2)cc1	6%	11%	25%	-20%	4%
CCN1C(=O)[C@@H]2[C@@H](c3ccc(-c4cc(C(C)=O)cs4)cc3)N3CCC[C@@]3(C(=O)OC)[C@@H]2C1=O	15%	.	29%	1%	.

Bioassay records (PubChem BioAssay)
